Reference: PubChem BioAssay

biological target: Left-right determination factor 2 (Homo sapiens) (UniProt O00292); assay: small molecules binding LEFTY2 protein – biochemical, small-molecule microarray, 635 nm fluorescence scan, primary screen (AID 1110); details: higher = more signal
Sequence (O00292 whole entry, looked up): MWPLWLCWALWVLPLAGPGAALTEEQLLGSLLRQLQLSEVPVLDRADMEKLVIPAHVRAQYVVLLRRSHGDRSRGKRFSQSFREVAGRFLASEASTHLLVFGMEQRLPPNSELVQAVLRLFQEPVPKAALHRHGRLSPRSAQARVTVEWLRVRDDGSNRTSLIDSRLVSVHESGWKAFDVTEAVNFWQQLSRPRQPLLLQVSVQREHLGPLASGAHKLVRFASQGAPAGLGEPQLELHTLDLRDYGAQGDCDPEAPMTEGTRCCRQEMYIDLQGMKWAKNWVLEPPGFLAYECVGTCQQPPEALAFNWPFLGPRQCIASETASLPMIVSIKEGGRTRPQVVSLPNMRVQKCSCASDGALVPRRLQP

SMILES	composite z-score
COc1ccc([Si](C)(C)[C@@H]2[C@@H](CCO)O[C@]3(C(=O)N(Cc4ccc(N5C(=O)c6ccccc6Oc6ccccc65)cc4)c4ccccc43)[C@H]2C)cc1	-1.16
O=C1O[C@@H](c2ccccc2)[C@@H](c2ccccc2)N2[C@@H](c3ccc(O)cc3)[C@]3(C(=O)Nc4ccc(C#CC5(O)CCCCCC5)cc43)[C@@H](C(=O)N3CCN(c4ncccn4)CC3)[C@H]12	0.114
COCCCNC(=O)[C@@]1(C)c2ccccc2C(=O)N(c2ccc(C)cn2)[C@H]1c1ccc(CO)cc1	-0.877
COc1ccc([Si](C)(C)[C@H]2[C@H](CCO)O[C@@]3(C(=O)N(Cc4cccc(N5CCOC5=O)c4)c4ccccc43)[C@@H]2C)cc1	0.118
O=C(N1CCOCC1)[C@@]1(CCS(=O)(=O)c2ccccc2)COC(c2ccc(OCCCO)cc2)=N1	-1.21
COCCOC(=O)N1C(=O)[C@@]2(c3cc(C#Cc4ccc(OC)cc4)ccc31)[C@H](C(N)=O)[C@H]1C(=O)O[C@H](c3ccccc3)[C@H](c3ccccc3)N1[C@@H]2c1ccc(OCCO)cc1	0.746
C=C[C@H](C)[C@H](OC(=O)Nc1ccc(SC)cc1)c1ccc(O)c2ccccc12	-0.256
C=C(CCCC)/C(=C/C[C@H](OC(=O)c1ccncc1)c1ccc(CO)o1)c1cc(C(=O)OC)ccc1OC	0.982
CN1C(=O)C2C=CC(C(O)c3cccc4ccccc34)N(NC(=O)OC(C)(C)C)C2C1=O (stereo unspecified)	-0.22
COc1cc2c(cc1OC)CN(C(=O)[C@@H]1[C@H]3C(=O)O[C@H](c4ccccc4)[C@H](c4ccccc4)N3[C@H](c3ccc(OCCO)cc3)[C@@]13C(=O)Nc1ccc(C#CCCO)cc13)CC2	1.01
NCCCCCCNC(=O)[C@H]1C[C@H]2C(=O)N3CCC[C@H]3C(=O)N2[C@H]1c1ccc(O)cc1	0.55
C[C@H]1NC(=O)C([C@@H](C)OCc2ccccc2)NC(=O)[C@@]23C(=O)N[C@@H](Cc4ccccc4)C2[C@H](C)[C@@]2(C)O[C@H]2C3/C=C/CC/C=C/CNC1=O (stereo partly specified)	0.416
O=C1O[C@@H](c2ccccc2)[C@@H](c2ccccc2)N2[C@@H](c3ccc(O)cc3)[C@]3(C(=O)Nc4ccc(C#CC5=CCCCC5)cc43)[C@@H](C(=O)Nc3nc4ccccc4s3)[C@H]12	1.25
CC(C)(C)N1CC=CC23O[C@@H]4C=CCCOC(=O)C4[C@H]2C(=O)N(CCCO)[C@@H]3C1=O (stereo partly specified)	-0.611
CN(C)CCCCNC(=O)[C@H]1C[C@H]2C(=O)N[C@@H](CCCC[N+](C)(C)C)C(=O)N2[C@H]1c1cccc(OCCO)c1	0.206
CCCCC(CC)C(O)C1C=CC2C(=O)NC(=O)C2N1Nc1ccccn1 (stereo unspecified)	0.0645
C[N+](C)(C)CCCCCCNC(=O)[C@@H]1C[C@@H]2C(=O)NCC(=O)N2[C@@H]1c1cccc(OCCO)c1	0.695
CCCCC=C[C@@H](NC(=O)CCc1ccccc1)c1ccccc1	0.151
C[N+](C)(C)CCCCCCNC(=O)[C@H]1C[C@H]2C(=O)N3CCC[C@H]3C(=O)N2[C@H]1c1cccc(OCCO)c1	1.46
COc1cccc(C)c1NC(=O)O[C@H]1[C@H](OC(=O)Nc2ccccc2)[C@H](OC(=O)Nc2ccccc2)[C@@H](OC)O[C@@H]1CO	-0.183
CC(C)NC(=O)[C@@]1(Cc2ccccc2I)c2ccccc2C(=O)N(Cc2ccccc2C(F)(F)F)[C@H]1c1ccc(CO)cc1	-0.0083
COCCCNC(=O)[C@@]1(Cc2ccccc2CN=[N+]=[N-])N=C(c2ccc(OCCCO)cc2)O[C@H]1c1ccccc1N=[N+]=[N-]	0.0652
C=C(C)[C@@H]1CC=C(C(O)C2C=CC3C(=O)N(C4CCCCC4)C(=O)C3N2Nc2ccc(OC)cc2)CC1 (stereo partly specified)	0.3
C=CCC(OC(C)=O)[C@@H]1[C@@H](N(Cc2ccc(-c3ccccc3)cc2)C(=O)Cc2ccc(OC)cc2)c2cc(OCCCO)ccc2N1C(=O)c1ccc(-c2ccccc2)cc1 (stereo partly specified)	0.265
CC(C)=CCCC(C)=CC(O)C1C=CC2C(=O)N(c3ccccc3)C(=O)C2N1Nc1ccc([N+](=O)[O-])cc1 (stereo unspecified)	-0.183

biological target: Calmodulin-1 (Homo sapiens) (UniProt P0DP23); assay: small molecules binding calmodulin-1 with EGTA – biochemical, small-molecule microarray, Cy5-labelled CALM1, profiling panel (AID 1111); details: Cy5-CALM1 binding fluorescence, higher = more signal;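 note: labelled calmodulin applied in Tris saline Tween buffer holding calcium plus EGTA and DTT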

SMILES	composite z-score
COC(=O)[C@H]1N=C(c2ccc(OCCCO)cc2)O[C@H]1c1ccccc1CN=[N+]=[N-]	0.452
C[N+](C)(C)CCCCNC(=O)[C@H]1C[C@H]2C(=O)NCC(=O)N2[C@H]1c1ccc(O)cc1	-1.08
CN(C)CCCCCCNC(=O)[C@@H]1C[C@@H]2C(=O)NCC(=O)N2[C@@H]1c1ccc(O)cc1	-1.53
COc1ccc(C#Cc2ccc3c(c2)[C@]2(C(=O)N3)[C@H](c3ccc(OCCO)cc3)N3[C@H](c4ccccc4)[C@H](c4ccccc4)OC(=O)[C@H]3[C@@H]2C(=O)N2CCN(c3ncccn3)CC2)cc1	1.91
[N-]=[N+]=NCc1ccccc1[C@H]1OC(c2ccc(OCCCO)cc2)=N[C@@]1(Cc1ccccc1)C(N)=O	0.931
C#CCOC(=O)N[C@H](C=CCCCC)c1ccccc1	0.44
COc1cccc(C[C@H]2C[C@@H](CO[Si](C(C)C)(C(C)C)C(C)C)N3C(=O)[C@]4(C(C)=O)O[C@]23[C@H]2C(=O)N(C)C(=O)[C@H]24)c1	0.293
C=C(COC)/C(=C/C[C@@H](OC(=O)c1ccncc1)c1cccc(OCCO)c1)c1cc(C(=O)OC)ccc1OC	-0.134
C[N+](C)(C)CCCC[C@@H]1NC(=O)[C@@H]2C[C@H](C(=O)NCCCCCNC(=O)CS)[C@H](c3cccc(OCCO)c3)N2C1=O	-0.0534
CCCCCCCCCCC(O)C1C=CC2C(=O)NC(=O)C2N1Nc1ccccn1 (stereo unspecified)	1.4
CCOC(=O)C[C@H]1[C@H](OC(=O)c2ccc(C(=O)c3ccccc3)cc2)[C@@H](NC(=O)C2CCCCC2)c2cc(OCCCO)ccc2N1C(=O)Cc1ccc(OC)cc1	1.13
COc1ccc([Si](C)(C)[C@@H]2[C@@H](CCO)O[C@]3(C(=O)N(Cc4ccc(N5C(=O)c6ccccc6Oc6ccccc65)cc4)c4ccccc43)[C@H]2C)cc1	0.322
O=C1O[C@@H](c2ccccc2)[C@@H](c2ccccc2)N2[C@@H](c3ccc(O)cc3)[C@]3(C(=O)Nc4ccc(C#CC5(O)CCCCCC5)cc43)[C@@H](C(=O)N3CCN(c4ncccn4)CC3)[C@H]12	1.03
COCCCNC(=O)[C@@]1(C)c2ccccc2C(=O)N(c2ccc(C)cn2)[C@H]1c1ccc(CO)cc1	-0.949
COc1ccc([Si](C)(C)[C@H]2[C@H](CCO)O[C@@]3(C(=O)N(Cc4cccc(N5CCOC5=O)c4)c4ccccc43)[C@@H]2C)cc1	1.4
O=C(N1CCOCC1)[C@@]1(CCS(=O)(=O)c2ccccc2)COC(c2ccc(OCCCO)cc2)=N1	1.25
COCCOC(=O)N1C(=O)[C@@]2(c3cc(C#Cc4ccc(OC)cc4)ccc31)[C@H](C(N)=O)[C@H]1C(=O)O[C@H](c3ccccc3)[C@H](c3ccccc3)N1[C@@H]2c1ccc(OCCO)cc1	0.894
C=C[C@H](C)[C@H](OC(=O)Nc1ccc(SC)cc1)c1ccc(O)c2ccccc12	-0.413

SMILES	composite z-score
C=C(CCCC)/C(=C/C[C@H](OC(=O)c1ccncc1)c1ccc(CO)o1)c1cc(C(=O)OC)ccc1OC	0.786
CN1C(=O)C2C=CC(C(O)c3cccc4ccccc34)N(NC(=O)OC(C)(C)C)C2C1=O (stereo unspecified)	2.49
COc1cc2c(cc1OC)CN(C(=O)[C@@H]1[C@H]3C(=O)O[C@H](c4ccccc4)[C@H](c4ccccc4)N3[C@H](c3ccc(OCCO)cc3)[C@@]13C(=O)Nc1ccc(C#CCCO)cc13)CC2	1.73
NCCCCCCNC(=O)[C@H]1C[C@H]2C(=O)N3CCC[C@H]3C(=O)N2[C@H]1c1ccc(O)cc1	0.192
C[C@H]1NC(=O)C([C@@H](C)OCc2ccccc2)NC(=O)[C@@]23C(=O)N[C@@H](Cc4ccccc4)C2[C@H](C)[C@@]2(C)O[C@H]2C3/C=C/CC/C=C/CNC1=O (stereo partly specified)	-0.377
O=C1O[C@@H](c2ccccc2)[C@@H](c2ccccc2)N2[C@@H](c3ccc(O)cc3)[C@]3(C(=O)Nc4ccc(C#CC5=CCCCC5)cc43)[C@@H](C(=O)Nc3nc4ccccc4s3)[C@H]12	1.48
CC(C)(C)N1CC=CC23O[C@@H]4C=CCCOC(=O)C4[C@H]2C(=O)N(CCCO)[C@@H]3C1=O (stereo partly specified)	-0.801
CN(C)CCCCNC(=O)[C@H]1C[C@H]2C(=O)N[C@@H](CCCC[N+](C)(C)C)C(=O)N2[C@H]1c1cccc(OCCO)c1	0.285
CCCCC(CC)C(O)C1C=CC2C(=O)NC(=O)C2N1Nc1ccccn1 (stereo unspecified)	1.07
C[N+](C)(C)CCCCCCNC(=O)[C@@H]1C[C@@H]2C(=O)NCC(=O)N2[C@@H]1c1cccc(OCCO)c1	0.21
CCCCC=C[C@@H](NC(=O)CCc1ccccc1)c1ccccc1	0.504
C[N+](C)(C)CCCCCCNC(=O)[C@H]1C[C@H]2C(=O)N3CCC[C@H]3C(=O)N2[C@H]1c1cccc(OCCO)c1	-0.205
COc1cccc(C)c1NC(=O)O[C@H]1[C@H](OC(=O)Nc2ccccc2)[C@H](OC(=O)Nc2ccccc2)[C@@H](OC)O[C@@H]1CO	1.81
CC(C)NC(=O)[C@@]1(Cc2ccccc2I)c2ccccc2C(=O)N(Cc2ccccc2C(F)(F)F)[C@H]1c1ccc(CO)cc1	0.503
COCCCNC(=O)[C@@]1(Cc2ccccc2CN=[N+]=[N-])N=C(c2ccc(OCCCO)cc2)O[C@H]1c1ccccc1N=[N+]=[N-]	1.56
C=C(C)[C@@H]1CC=C(C(O)C2C=CC3C(=O)N(C4CCCCC4)C(=O)C3N2Nc2ccc(OC)cc2)CC1 (stereo partly specified)	1.5
C=CCC(OC(C)=O)[C@@H]1[C@@H](N(Cc2ccc(-c3ccccc3)cc2)C(=O)Cc2ccc(OC)cc2)c2cc(OCCCO)ccc2N1C(=O)c1ccc(-c2ccccc2)cc1 (stereo partly specified)	0.36
CC(C)=CCCC(C)=CC(O)C1C=CC2C(=O)N(c3ccccc3)C(=O)C2N1Nc1ccc([N+](=O)[O-])cc1 (stereo unspecified)	1.78
